Screens deposited in PubChem by National Center for Advancing Translational Sciences (NCATS).
An excerpt weighted towards active compounds, which were near 13% of everything screened.
Pf growth 96h: inhibits malaria parasite growth, 96 h | actives 6.9% (n = 320,000) | P. falciparum luciferase reporter growth, 96 h | Potency, µM (doses to about 28.7 µM), most hits filed as inhibitors
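Delayed-death screen, second-generation endpoint: infected erythrocytes, 2% hematocrit, 0.05% parasitemia final; 96 hours at 37 C, 5% CO2; luciferase detection reagent; luminescence decrease equals reduced growth.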
HCMV inh: inhibitors of human cytomegalovirus | actives 4.5% (n = 410,000) | HFF cells, HCMV-luciferase reporter, 72 h; stronger effect = lower value | activity change, negative = inhibition, % at 57.5 µM; in the data active = activity change below about -60%; inconclusive = no clear call, values can overlap the other calls; inactive = above about -39%
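After 16 h attachment at 37C, HFF cells received test compound and HCMV-luciferase (1 PFU/cell); reporter luminescence read 72 h later, data normalized against buffer-only and known inhibitor Salinomycin.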
Pf growth 48h: P. falciparum growth inhibition at 48 hours (one generation). P. falciparum luciferase growth in erythrocytes, 48 h. Potency, µM (doses to about 28.7 µM), most hits filed as inhibitors. actives 5.9% (n = 310,000)
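Here the parasites carry a stable luciferase gene and grow inside erythrocytes in Albumax-based RPMI medium with compound for one erythrocytic cycle. Activity is scored as loss of luminescent signal.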
HCV inh: inhibitors of hepatitis C virus infection. Huh7.5.1 HCVcc-Cre infection, luciferase reporter, 44 h. Potency, µM (doses to about 41.8 µM), usual class: inhibitors. actives 3.4% (n = 340,000)
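HCVcc-Cre virus at an moi near 0.5 was added right after compound to cells cultured 4 h from seeding (1,000 cells/well). Luciferase activity was determined 44 h later, 15 min after substrate addition at RT.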
A number is an active result; ! = repeats disagree; [ ] = dose if it differs, or a comment. Unless noted, calls come from the whole dose curve; as a rule, active = well fitted inhibition curve with a large enough effect; inconclusive = small, poorly fitted or top-dose-only effect, or another doubt; inactive = no such curve, though single readings can be large or run the other way.

What do the screens show for `COc1ccc(CN2CCC(N3CCC(C(=O)N4CCOCC4)CC3)CC2)c(F)c1`?
Pf growth 96h: 10.4µM; HCMV inh: inactive; Pf growth 48h: inactive; HCV inh: inactive

What do the screens show for `Cc1cccc(OCC(=O)OCc2cc(=O)n3nc(C4CC4)sc3n2)c1`?
HCMV inh: inactive

What do the screens show for `CC(C)(C)c1cc(C(=S)N2CCCC2)cc(C(C)(C)C)c1O`?
Pf growth 96h: 4.1µM; HCMV inh: inactive; Pf growth 48h: inconclusive; HCV inh: inconclusive

How did CC(C)[C@H](NC(=O)OC(C)(C)C)c1cc(C(=O)N2CCOCC2)c(N)s1 do in these assays?
HCMV inh: inactive

Results for COc1ccc(OC)c(C(c2nnnn2C2CCCC2)N2CCN(c3ccc(F)cc3)CC2)c1 (centres undefined) ?
Pf growth 96h: inactive; HCMV inh: inactive; Pf growth 48h: 12µM; HCV inh: inconclusive

How did CN1/C(=C\C(=O)C[n+]2ccc(C(=O)c3ccccc3)cc2)C(C)(C)c2ccccc21 do in these assays?
Pf growth 96h: 7.38µM; HCMV inh: -94.7; Pf growth 48h: 2.08µM; HCV inh: inconclusive

How did O=C(CCc1nnc2n(Cc3ccccc3Cl)c(=O)c3ccccc3n12)Nc1ccc(F)cc1 do in these assays?
HCMV inh: inactive

What do the screens show for `Cc1cccc(C(=O)NCC(=O)N2CCN(c3ccccn3)CC2)c1`?
HCMV inh: -104.5; HCV inh: inactive

How did Cc1cc(Cl)ccc1Nc1ncnc2onc(C)c12 do in these assays?
HCMV inh: inactive

How did COc1ccc(-n2c(SCC(=O)Nc3nc(C)cs3)nnc2-c2ccoc2C)cc1 do in these assays?
Pf growth 96h: inactive; HCMV inh: inactive; Pf growth 48h: 5.9µM; HCV inh: inactive

How did CC1(C(=O)NS(=O)(=O)c2ccc(F)cc2F)CCN1C(=O)Cc1cccc2ccccc12 (centres undefined) do in these assays?
HCMV inh: inactive

What do the screens show for `Cn1cc(/C=C/C(=O)c2ccccc2)c2ccccc21`?
Pf growth 96h: inactive; HCMV inh: inactive; Pf growth 48h: inactive; HCV inh: inconclusive

What do the screens show for `CCN1C(=O)[C@H]2[C@@H](c3ccc(-c4cccc(Cl)c4)cc3)N[C@@](Cc3ccccc3)(C(=O)OC)[C@H]2C1=O`?
Pf growth 96h: 4.65µM; HCMV inh: inactive; Pf growth 48h: 4.65µM; HCV inh: inconclusive

How did CC1CCC(NC(=O)C2(C)Cc3ccccc3C(=O)N2Cc2ccccc2Cl)CC1 (centres undefined) do in these assays?
HCMV inh: inactive

What do the screens show for `COc1ccc(OC)c(CN2CCC(C(=O)N3CCOCC3)CC2)c1`?
Pf growth 96h: 9.28µM; HCMV inh: inactive; Pf growth 48h: inactive; HCV inh: inactive

How did COc1ccccc1OCC(=O)NC1CCCc2ccccc21 (centres undefined) do in these assays?
Pf growth 96h: inactive; HCMV inh: inactive; Pf growth 48h: inactive; HCV inh: inactive

What do the screens show for `CC(C)C(NC(=O)CN(c1ccc2c(c1)OCCO2)S(=O)(=O)c1ccccc1)C(C)C`?
HCMV inh: -61; HCV inh: inactive

How did Cc1ccc(C(=O)C[n+]2ccccc2C)cc1[N+](=O)[O-] do in these assays?
Pf growth 96h: inconclusive; HCMV inh: inactive; Pf growth 48h: inactive; HCV inh: inactive

Results for COc1cccc(CNC(=O)CCCn2ncn3c(cc4occc43)c2=O)c1OC ?
HCMV inh: inactive

How did N=c1ccn(Cc2ccc([N+](=O)[O-])cc2)cc1 do in these assays?
Pf growth 96h: inconclusive; HCMV inh: inactive; Pf growth 48h: 4.1µM; HCV inh: inconclusive

How did Cc1cc(C)nc(NS(=O)(=O)c2ccc(N)cc2)n1 do in these assays?
Pf growth 96h: inactive; HCMV inh: -66; Pf growth 48h: inactive; HCV inh: inactive[8.37 µM]

How did O=C(CCCn1c(SCc2ccccc2F)nc2ccccc2c1=O)NCC1CCCO1 (centres undefined) do in these assays?
Pf growth 96h: inactive; HCMV inh: inconclusive; Pf growth 48h: 6.6µM; HCV inh: inactive

Results for Cc1cc(NC(=O)CCC(=O)NNC(=O)c2ccc(C(C)(C)C)cc2)no1 ?
Pf growth 96h: inactive; HCMV inh: -75; Pf growth 48h: inactive; HCV inh: inactive

Results for Cc1ccccc1CNCc1c(C(=O)O)c(C)n(Cc2ccc(F)cc2Cl)c1C ?
HCMV inh: inactive

Results for CS(=O)(=O)Nc1cccc(NC(=O)c2ccc(-n3ccnc3)c3ccoc23)c1 ?
HCMV inh: -63

What do the screens show for `CC(CCc1ccccc1)NC(=O)CSc1ccccc1` (centres undefined)?
Pf growth 96h: 13µM; HCMV inh: inactive; Pf growth 48h: inactive; HCV inh: inactive

Results for Cc1cccc(NC(=O)c2cc(S(=O)(=O)N3CCc4ccccc43)ccc2F)c1C ?
HCMV inh: inactive

How did CC(=O)c1ccc(NC(=O)C(C)OC(=O)c2ccc(NS(=O)(=O)c3ccc(F)c(F)c3)cc2)cc1 (centres undefined) do in these assays?
Pf growth 96h: inconclusive; HCMV inh: inactive; Pf growth 48h: inactive; HCV inh: 12.6µM

Results for COc1ccc(-c2oc3cc(O)c(OC)c(O)c3c(=O)c2OC)cc1O ?
HCMV inh: -62; HCV inh: inactive

Results for CN(C)c1ccc(NC(=O)CSc2nc3ccccc3c(=O)n2CC2CCCO2)cc1 (centres undefined) ?
Pf growth 96h: 4.1µM; HCMV inh: inconclusive; Pf growth 48h: inactive; HCV inh: inactive

Results for CC1CN(S(=O)(=O)c2cc(C(=O)N(CCc3ccccc3)Cc3ccccc3)ccc2Cl)CC(C)O1 (centres undefined) ?
Pf growth 96h: 5.2µM; HCMV inh: inactive; Pf growth 48h: 5.2µM; HCV inh: inconclusive

How did COc1cc(/C=C2\SC(=S)N(N(C)c3ccccc3)C2=O)ccc1O do in these assays?
Pf growth 96h: inactive; HCMV inh: -101.1; Pf growth 48h: inconclusive; HCV inh: inactive

How did Cc1cccc(-c2nc(-c3ccncc3)no2)c1 do in these assays?
Pf growth 96h: 10.4µM; HCMV inh: inactive; Pf growth 48h: inactive; HCV inh: inconclusive

Results for C=CCN(c1ccccc1Cl)S(=O)(=O)c1cccc(C(=O)NCCc2ccc(OC)cc2)c1 ?
Pf growth 96h: inconclusive; HCMV inh: -65; Pf growth 48h: inconclusive; HCV inh: inconclusive

What do the screens show for `COc1cccc(C(=O)Nc2nc(-c3ccccc3)c(-c3ccccc3)o2)c1`?
Pf growth 96h: inactive; HCMV inh: inconclusive; Pf growth 48h: inactive; HCV inh: inconclusive

How did CCS(=O)(=O)c1ncc(N(Cc2ccccc2)Cc2ccco2)c(C(=O)Nc2ccc(C)c(C)c2)n1 do in these assays?
HCMV inh: inactive

Results for CSc1cccc(NC(=O)Cn2nnc(C(=O)NCCc3ccccc3)c2N)c1 ?
HCMV inh: inactive

How did COc1cccc(C=NN2CCCCCC2)c1OC do in these assays?
HCMV inh: inactive; HCV inh: inactive

What do the screens show for `Cc1cccc(C)c1OCCn1c(CCNC(=O)C2CCCCC2)nc2ccccc21`?
HCMV inh: inactive

Results for COc1ccc(N2CCN(Cc3cccn3-c3nnc(N4CCN(C5CCCCC5)CC4)s3)CC2)cc1 ?
HCMV inh: inactive
